About 83,000 compounds went through this panel and 20% of them were active in at least one assay; those are over-represented in the sample as a whole.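 Method: cells in 96-well plates; compound added at one concentration; 48 h incubation; percent growth measured; values under 10 scored active.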 Values without a mark were called inactive. Active and inactive are the calls of the source.
test system: HL-60(TB) leukemia; assay: NCI-60 one-dose screen, 48 h (100 = growth as untreated, 0 = no growth, -100 = all killed); conditions: 10 µM unless noted

How did the growth turn out when `CNc1nc2ncn(C)c2c(=O)[nH]1` was run?
The growth was 91.5%.

How did the growth turn out when `Cc1nccc2c3ccc(OCc4cn(-c5ccc(Br)cc5)nn4)cc3n(CCCc3ccccc3)c12` was run?
The growth was 46.1%.

How did the growth turn out when `C=CCOC1=CC(=O)c2ccccc2C1=O` was run?
Its growth is 41.6%.

Which growth does the source give for `CCCCC(CC)COC(=O)C[N+](C)(C)CCOC(c1ccccc1)c1ccccc1` (stereo not drawn) here?
The growth was -56.7% (active).

`CC12CCC3C4(C)COC(c5ccccc5Cl)OC4CCC3(C)C1CC(C1=CCOC1=O)O2` (stereo not drawn) was tested. Which growth did it give?
The growth was 26.2%.

`Cn1c(O)c(C(/C=C/c2ccccc2)=Nc2ccccc2N)c(=O)n(C)c1=O` was tested. Which growth did it give?
Its growth is -39.4% (active).

How did the growth turn out when `COC(=O)C1=C(C)C(=O)CC1` was run?
Its growth is 86.7%.

With `CCC(=O)Oc1cc(/C=C/C(=O)O[C@H]2C[C@H]3CN4CCc5c([nH]c6cc(OC)ccc56)[C@@H]4C[C@@H]3[C@@H](C(=O)OC)[C@@H]2OC)ccc1OC` as the compound, how does the growth read?
Its growth is 16.3%.

Which growth does the source give for `O=C(C(=O)c1cc(Br)ccc1O)c1cc(Br)ccc1O` here?
The growth was 27.4%.

Which growth does the source give for `Clc1cc(Cl)cc(N2N=C(c3cccc(Nc4ccncc4)c3)CC2c2ccccc2)c1` (stereo not drawn) here?
The growth was 4.62% (active).

For `CC(=N\N=C(N)N)/C(=N/N=C(N)N)c1ccccc1`, which growth is on record?
The growth was 98.7%.

How did the growth turn out when `CC1(C)NC(=O)c2[nH]c3c(Cl)c(Cl)ccc3c2C1C#N` (stereo not drawn) was run?
The growth was 65.4%.

Which growth does the source give for `CCCCCCCC/C=C\CCCCCCCC(=O)OCCCCCC` here?
Its growth is 93.6%.

`O=C(Nc1ccccc1)P(=O)(O)c1ccccc1` was tested. Which growth did it give?
The growth was 92.2%.

With `CC(=O)Nc1ccc(S(=O)(=O)c2ccnc3cc(Cl)ccc23)cc1` as the compound, how does the growth read?
Its growth is 87%.

Which growth does the source give for `Fc1[nH]nc2ccc([C@@H]3Nc4ccc5[nH]ncc5c4[C@H]4C5CCC(C5)[C@@H]34)cc12` (stereo partly drawn) here?
Its growth is 14.4%.

How did the growth turn out when `[2H]C1([2H])CCN(C(=O)C2CC2)c2cc(NS(=O)(=O)c3ccc(-c4cccc(C(N)=O)c4)cc3)ccc21` was run?
Its growth is -0.857% (active).

`O=C1CCC(c2c(O)cc(O)c3c(=O)c(O)c(-c4ccc(O)c(O)c4)oc23)N1` (stereo not drawn) was tested. Which growth did it give?
Its growth is 87%.

With `CC(=O)OC/C(C)=C\CC(C)COC(C)=O` (stereo not drawn) as the compound, how does the growth read?
The growth was 101%.

For `CCOC(=O)c1c(C)nc2c(c1N)CC(=O)N2Cc1cc(OC)c(OC)c(OC)c1`, which growth is on record?
The growth was 18.8%.

With `Cc1ccc(/C=C/c2c(C(=O)/C=C/c3ccc(Cl)cc3)c(C)nc3ccccc23)cc1` as the compound, how does the growth read?
Its growth is -8.89% (active).

With `COc1cnc2c(c1)C(=O)c1c-2n(CCCN2CCNCC2)c(=O)c2cc([N+](=O)[O-])ccc12` as the compound, how does the growth read?
Its growth is -49% (active).

For `O=C1CCC(C(=O)NCCNCCNC(=O)C2CCC(=O)N2)N1` (stereo not drawn), which growth is on record?
Its growth is 89.2%.

For `Cc1c2c[n+](C(C)C)ccc2c(C)c2c1[nH]c1ccccc12`, which growth is on record?
The growth was 14.4%.

How did the growth turn out when `CCCCC(CCc1ccccn1)C(=O)c1ccccc1` (stereo not drawn) was run?
The growth was 110%.

With `O=C(/C=C\c1ccc(NCc2ccc(C(=O)O)cc2)cc1)CCl` as the compound, how does the growth read?
The growth was 97.7%.

For `Cc1nn2c(/C=C3/C(=O)Nc4cc(Cl)ccc43)c(-c3ccccc3)nc2s1`, which growth is on record?
Its growth is 32.2%.

How did the growth turn out when `O=C(Nc1ccc(-n2cc(-c3ccncc3)c(-c3ccc(Cl)c(O)c3)n2)cc1)c1ccc(Cl)c(Cl)c1` was run?
Its growth is -27% (active).
